# Experimental data published in PubChem BioAssay AID1259420 (Broad Institute, 2018).
# Hit rate of the full screen: of about 1,000 compounds, about 250 (25%) were called active. Roughly 31% stayed inconclusive and do not appear here. A selection follows. Potency and affinity values are given separately. Unmarked numbers belong to inactive results. The rule behind the calls is not given here.
# Experiment: compound activity on host-cell Toxoplasma growth – dose response (AID 1259420);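 note: host cells were HeLa; final incubation lasted 72 hours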
# Settings: Toxoplasma gondii growth in host cells, no IFN-gamma
compound,measurement,setting,value
C/C=C/c1ccc(C2[C@H]3CNC[C@@H]2N3Cc2ccc3c(c2)OCO3)cc1 (some centres not stated),max activity,at 19.5 µM unless noted,11.3%
Fc1ccc(F)c(CN2[C@@H]3CNC[C@H]2C3c2ccc(-c3ccncc3)cc2)c1 (some centres not stated),max activity,at 0.16 µM,-17.4%
same,max activity,at 10 µM,-4.19%
C[C@@H]1CN([C@@H](C)CO)C(=O)Cc2cc(NS(=O)(=O)c3ccc(Cl)cc3)ccc2O[C@@H]1CN(C)C(=O)Nc1ccc(C(F)(F)F)cc1,max activity,at 19.5 µM unless noted,23.3%
CC(C)N1CCC(c2ccnc3c(C(=O)N4CCCN(C)CC4)ncn23)CC1,max activity,at 19.5 µM unless noted,-10.4% [at 5 µM]
N#C[C@@H]1[C@H](c2ccc(-c3cccc(F)c3)cc2)[C@@H](CO)N1C(=O)NC1CCCC1,max activity,at 19.5 µM unless noted,22.7%
COCC(=O)N1[C@H](C#N)[C@H](c2ccc(C#CCC3CCCC3)cc2)[C@@H]1CO,max activity,at 19.5 µM unless noted,6.51% [at 10 µM]
N#C[C@@H]1[C@@H](c2ccc(C#Cc3cccnc3)cc2)[C@@H](CO)N1C(=O)NC1CCCCC1,max activity,at 19.5 µM unless noted,-10.9%
N#C[C@H]1[C@@H](c2ccc(-c3cccc(F)c3)cc2)[C@H](CO)N1C(=O)NC1CCCC1,max activity,at 1.2 µM,-11.5%
same,max activity,at 19.5 µM,14.4%
C/C=C/c1ccc([C@H]2[C@H](CO)N3C(=O)CN(C(=O)NC4CCCCC4)C[C@@H]23)cc1,max activity,at 19.5 µM unless noted,-12.8%
N#C[C@H]1[C@H](c2ccc(-c3cccc(F)c3)cc2)[C@H](CO)N1C(=O)NC1CCCC1,max activity,at 19.5 µM unless noted,27.1%
CCC(C)NC(=O)Cn1c(=O)c(S(=O)(=O)c2ccccc2)cc2ccccc21 (configuration not stated),max activity,at 19.5 µM unless noted,-6.38% [at 1.2 µM]
COc1ccc(CN2C[C@@H]3CN(Cc4cnn(C)c4)C[C@H]3C2=O)cc1,max activity,at 19.5 µM unless noted,-13% [at 10 µM]
Cc1cccc(S(=O)(=O)N2C[C@H]3[C@@H](c4ccccc42)[C@@H](CO)N3C(=O)c2ccccc2)c1,max activity,at 19.5 µM unless noted,6.73% [at 0.16 µM]
COCCC(=O)N1C[C@H](OCc2ccccn2)[C@@H]2COC[C@@H]21,max activity,at 19.5 µM unless noted,-16.7% [at 0.3 µM]
Oc1cccc(-c2nccn2-c2cccc(-c3ccn[nH]3)c2)c1,max activity,at 19.5 µM unless noted,-6.88% [at 10 µM]
O=S(=O)(Cc1ccccc1)N1CC2CN(Cc3cccc(Cl)c3)CC2C1 (configuration not stated),max activity,at 19.5 µM unless noted,19.1%
Cc1ccccc1-c1ccc([C@H]2[C@@H](CO)N3C(=O)CN(C(=O)c4ccncc4)C[C@H]23)cc1,max activity,at 19.5 µM unless noted,-12.2% [at 5 µM]
CC(C)CNc1nc2c(cc1C(=O)NC(C)C)CCN(c1ccncn1)CC2,max activity,at 19.5 µM unless noted,-10.6% [at 5 µM]
COc1ccccc1-c1ccc([C@@H]2[C@H](CO)N3CCCCN(C(=O)c4cccnc4)C[C@@H]23)cc1,max activity,at 19.5 µM unless noted,16.2%
O=C(Nc1ccccc1F)N1CCCCN2[C@H](C1)[C@H](c1ccc(/C=C/c3ccccc3)cc1)[C@@H]2CO,max activity,at 19.5 µM unless noted,13.2%
COc1ccccc1-c1ccc([C@@H]2[C@H]3CN(C(=O)c4cccnc4)CCCCN3[C@H]2CO)cc1,max activity,at 19.5 µM unless noted,9.09% [at 0.16 µM]
COc1ccccc1-c1ccc([C@@H]2[C@@H](CO)N3CCCCN(C(=O)c4cccnc4)C[C@@H]23)cc1,max activity,at 19.5 µM unless noted,-4.65% [at 5 µM]
CCN1C(=O)CO[C@H]2CN(C(=O)c3cnc4ccccc4c3)C[C@@H]21,max activity,at 19.5 µM unless noted,-7.5% [at 0.16 µM]
Cn1cnc2c1C(C(=O)O)CN(C(=O)c1ccsc1)C2 (configuration not stated),max activity,at 19.5 µM unless noted,-15.3% [at 10 µM]
CCn1cc(NC(=O)c2cccc(CN3C[C@@H](C)O[C@@H](C)C3)c2)nn1,max activity,at 19.5 µM unless noted,-7.36% [at 0.3 µM]
CN(C)C(=O)c1ccc2nnc3ncn(Cc4ccccc4)c3c2c1,max activity,at 19.5 µM unless noted,9.7% [at 2.6 µM]
O=C(Cc1ccccn1)N1CC(=O)N2[C@H](CO)[C@@H](c3ccc(C#CCC4CCCC4)cc3)[C@@H]2C1,max activity,at 19.5 µM unless noted,18.5%
CS(=O)(=O)N1CC(=O)N2[C@H](CO)[C@@H](c3ccc(C#Cc4ccc(F)cc4)cc3)[C@H]2C1,max activity,at 19.5 µM unless noted,15.4%
O=C(Cc1ccccn1)N1CC(=O)N2[C@H](C1)[C@H](c1ccc(C#CCC3CCCC3)cc1)[C@@H]2CO,max activity,at 19.5 µM unless noted,12.6%
CS(=O)(=O)N1CC(=O)N2[C@H](C1)[C@@H](c1ccc(C#Cc3ccc(F)cc3)cc1)[C@@H]2CO,max activity,at 19.5 µM unless noted,5.83% [at 2.6 µM]
O=C(Cc1ccccn1)N1CC(=O)N2[C@H](CO)[C@@H](c3ccc(C#CCC4CCCC4)cc3)[C@H]2C1,max activity,at 19.5 µM unless noted,20.5%
O=C(c1ccc(F)cc1)N1CC(=O)N2[C@H](CO)[C@@H](c3ccc(C#CCC4CCCC4)cc3)[C@@H]2C1,max activity,at 19.5 µM unless noted,23.3%
CS(=O)(=O)N1CCOC2C(COc3ncccn3)CCC21 (configuration not stated),max activity,at 19.5 µM unless noted,-15% [at 0.3 µM]
CCOC(=O)c1c(C)[nH]c(-c2ccccc2)c1-c1ccccc1,max activity,at 19.5 µM unless noted,4.75% [at 10 µM]
O=C(O)c1ccc(C2C(=O)NNCC2N2CCCC2)s1 (configuration not stated),max activity,at 0.16 µM,8.24%
same,max activity,at 19.5 µM,10.9%
Fc1cccnc1OC1COC2(CCN(Cc3ccsc3)CC2)C1 (configuration not stated),max activity,at 19.5 µM unless noted,18.6%
C[C@@H](N)C1CCC(C(=O)Nc2ccncc2)CC1 (some centres not stated),max activity,at 19.5 µM unless noted,-12.3% [at 0.08 µM]
Cc1cccc(-n2ncc3c(NC4CCCCCCCCCCC4)ncnc32)c1,max activity,at 19.5 µM unless noted,8.82% [at 10 µM]
COc1cccc(NC(=O)N2CC(=O)N3[C@H](C2)[C@H](c2ccc(C#CCC4CCCC4)cc2)[C@@H]3CO)c1,max activity,at 19.5 µM unless noted,38.8% [at 21 µM]
COc1ccc(C#Cc2ccc([C@H]3[C@H]4CN(C(=O)NC(C)C)CC(=O)N4[C@H]3CO)cc2)cc1,max activity,at 19.5 µM unless noted,13% [at 10 µM]
COc1ccc(C#Cc2ccc([C@@H]3[C@H](CO)N4C(=O)CN(C(=O)NC(C)C)C[C@@H]34)cc2)cc1,max activity,at 5 µM,-8.81%
same,max activity,at 19.5 µM,-6.49%
COc1ccc(C#Cc2ccc([C@@H]3[C@H]4CN(C(=O)NC(C)C)CC(=O)N4[C@H]3CO)cc2)cc1,max activity,at 19.5 µM unless noted,9.38% [at 0.6 µM]
COc1cccc(NC(=O)N2CC(=O)N3[C@@H](CO)[C@@H](c4ccc(C#CCC5CCCC5)cc4)[C@@H]3C2)c1,max activity,at 19.5 µM unless noted,9.07% [at 21 µM]
O=C1NCC(=O)N2CCN(C(=O)Nc3cc(Cl)cc(Cl)c3)CC12 (configuration not stated),max activity,at 19.5 µM unless noted,17.6% [at 2.6 µM]
CC(=O)N1Cc2ncn(CC3CC3)c2C(COCC2CCOCC2)C1 (configuration not stated),max activity,at 19.5 µM unless noted,-7.3% [at 0.16 µM]
C=CCN1CCC2(CC1)CC(NCc1ccc(C)s1)c1ccccc1O2 (configuration not stated),max activity,at 19.5 µM unless noted,5.11% [at 0.3 µM]
C/C=C/c1ccc([C@H]2[C@H]3CN(C(=O)Nc4cccc(OC)c4)CC(=O)N3[C@H]2CO)cc1,max activity,at 19.5 µM unless noted,-14.5% [at 2.6 µM]
COc1ccc(C#Cc2ccc([C@H]3[C@@H](CO)N4C(=O)CN(C(=O)NC(C)C)C[C@@H]34)cc2)cc1,max activity,at 19.5 µM unless noted,22.6%
CCCNC(=O)N1CC(=O)N2[C@H](C1)[C@@H](c1ccc(C#Cc3cccc(OC)c3)cc1)[C@@H]2CO,max activity,at 19.5 µM unless noted,8.44% [at 2.35 µM]
CCCNC(=O)N1CC(=O)N2[C@@H](CO)[C@H](c3ccc(C#Cc4cccc(OC)c4)cc3)[C@@H]2C1,max activity,at 19.5 µM unless noted,15.9%
OC1(c2cccc(C(F)(F)F)c2)CCN(Cc2ccc3[nH]ccc3c2)CC1,max activity,at 19.5 µM unless noted,6.52% [at 0.16 µM]
O=C(Cc1cccnc1)N1CC(=O)N2[C@H](CO)[C@@H](c3ccc(C#CC4CCCCC4)cc3)[C@@H]2C1,max activity,at 0.6 µM,-7.69%
same,max activity,at 19.5 µM,16.4%
Cc1cc(C(=O)N2CCC(c3cc4c(ncn4C)c(NCC4CC4)n3)CC2)ccc1Cl,max activity,at 19.5 µM unless noted,13.8%
Cc1ccccc1S(=O)(=O)N1CCCCN2[C@H](C1)[C@@H](c1ccc(C#CCN(C)C)cc1)[C@@H]2CO,max activity,at 19.5 µM unless noted,-29.9% [at 10 µM]
Cc1ccccc1S(=O)(=O)N1CCCCN2[C@@H](CO)[C@@H](c3ccc(C#CCN(C)C)cc3)[C@@H]2C1,max activity,at 19.5 µM unless noted,48.3%
O=S(=O)(c1ccc(F)cc1)N1CCCCN2[C@H](C1)[C@H](c1ccc(-c3cncnc3)cc1)[C@@H]2CO,max activity,at 19.5 µM unless noted,22.3%
Cc1ccccc1-c1ccc([C@H]2[C@H]3CN(S(=O)(=O)Cc4ccccc4)CCCCN3[C@H]2CO)cc1,max activity,at 19.5 µM unless noted,24.5%
COc1cccc(-c2ccc([C@H]3[C@H](CO)N4C(=O)CN(C(=O)c5cccnc5)C[C@@H]34)cc2)c1,max activity,at 19.5 µM unless noted,-9.74% [at 1.2 µM]
O=C(C1CCOCC1)N1CC(=O)N2[C@@H](CO)[C@H](c3ccc(/C=C/c4ccccc4)cc3)[C@@H]2C1,max activity,at 19.5 µM unless noted,7.51% [at 5 µM]
CC(=O)N1CCC(N(C)Cc2cc(C(C)(C)C)n[nH]2)CC1,max activity,at 19.5 µM unless noted,-9.85%
COCC(=O)N1CCC2(CC1)CC1(CCN(CC(C)C)CC1)C(=O)N2C,max activity,at 19.5 µM unless noted,-12.4% [at 10 µM]
O=S(=O)(c1ccccc1F)N1CC[C@@H]2[C@H](CO)Nc3ccc(C4=CCCCC4)cc3[C@@H]21,max activity,at 19.5 µM unless noted,-15.7% [at 5 µM]
COc1cccc(S(=O)(=O)N2CC[C@@H]3[C@H]2c2cc(C#Cc4cccnc4)ccc2N[C@@H]3CO)c1,max activity,at 19.5 µM unless noted,17.4%
CNC(=O)NCC1CCC2(CCN(Cc3ccccc3)CC2)CO1 (configuration not stated),max activity,at 19.5 µM unless noted,-9.71% [at 2.6 µM]
OC[C@H]1[C@H](c2ccc(-c3cccc(F)c3)cc2)[C@H]2CN(Cc3cncnc3)CCCCN21,max activity,at 19.5 µM unless noted,16.3%
N#Cc1c(N2C[C@@H]3NCCO[C@H]3C2)c(F)cc2c(=O)c(C(=O)O)cn(C3CC3)c12,max activity,at 19.5 µM unless noted,9.32% [at 1.2 µM]
Cc1ccc(N2CCC[C@]3(C(=O)O)CN(CCN(C)C)C[C@H]3C2)nn1,max activity,at 19.5 µM unless noted,-23.7% [at 5 µM]
